# About 83,000 compounds went through this panel and 20% of them were active in at least one assay; those are over-represented in the sample as a whole.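 Activity criterion: percent growth below 10, measured after cells in 96-well plates were exposed to a single compound concentration for 48 hours.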 Values without a mark were called inactive. The source made the active and inactive calls.
# How the values were obtained:
# Experiment in all cases: NCI-60 one-dose screen, 48 h (100 = growth as untreated, 0 = no growth, -100 = all killed)
# Details in all cases: 10 µM unless noted
# RPMI-8226 leukemia = test system: RPMI-8226 leukemia
# OVCAR-8 ovarian = test system: OVCAR-8 ovarian
# OVCAR-5 ovarian = test system: OVCAR-5 ovarian
# OVCAR-4 ovarian = test system: OVCAR-4 ovarian
# SK-OV-3 ovarian = test system: SK-OV-3 ovarian
# IGROV1 ovarian = test system: IGROV1 ovarian
# OVCAR-3 ovarian = test system: OVCAR-3 ovarian
# HS 578T breast = test system: HS 578T breast
# NCI/ADR-RES ovarian = test system: NCI/ADR-RES ovarian
# T-47D breast = test system: T-47D breast
# BT-549 breast = test system: BT-549 breast
# MDA-MB-435 melanoma = test system: MDA-MB-435 melanoma
# SW-620 colon = test system: SW-620 colon
# MCF7 breast = test system: MCF7 breast
# HCT-116 colon = test system: HCT-116 colon
# KM12 colon = test system: KM12 colon
# HCC-2998 colon = test system: HCC-2998 colon
SMILES,growth (RPMI-8226 leukemia),growth (OVCAR-8 ovarian),growth (OVCAR-5 ovarian) [%],growth (OVCAR-4 ovarian),growth (SK-OV-3 ovarian),growth (IGROV1 ovarian),growth (OVCAR-3 ovarian),growth (HS 578T breast),growth (NCI/ADR-RES ovarian),growth (T-47D breast),growth (BT-549 breast),growth (MDA-MB-435 melanoma),growth (SW-620 colon),growth (MCF7 breast),growth (HCT-116 colon),growth (KM12 colon),growth (HCC-2998 colon)
COc1ccc(N2CCN(Cc3cc(C(=O)/C=C/c4c[nH]c5ccccc45)ccc3O)CC2)cc1,94.8%,95.5%,106,93%,93.5%,109%,114%,105%,106%,93.8%,107%,105%,104%,97.4%,110%,110%,
O=S(=O)(NCCNc1nccc(-c2c(-c3cccc(O)c3)nc3sccn23)n1)c1ccc(F)cc1,76.2%,67.6%,107,103%,85.9%,63.7%,86.8%,83%,97.9%,85.3%,79.3%,29.4%,103%,38.2%,45.9%,56.6%,
CN(C)c1ncnc2c1ccn2C1OC(CO)C(O)C1O (stereo not given),83.7%,0.899% (active),39.5,33.3%,33.7%,-0.957% (active),25.9%,17.5%,1.88% (active),,57.3%,62.3%,36.3%,-7.76% (active),37%,84.1%,22.7%
O=C(/C=C/c1c[nH]c2ccccc12)c1ccc(O)c(CN2CCN(c3ccc(F)cc3)CC2)c1,91%,95.1%,90.8,93.9%,101%,106%,103%,108%,103%,98%,99.2%,109%,104%,98.5%,98.3%,99.5%,
Clc1ccc(-c2nc3ccccc3s2)cc1Cl,104%,98.9%,103,81.3%,108%,75%,92.7%,104%,98.1%,61.3%,97.4%,121%,,67.8%,99%,97.1%,93.9%
O=C(c1ccccc1)c1c(/C=C/c2ccccc2)c2ccccc2[nH]c1=O,94.6%,90.9%,90.4,97.7%,102%,95.4%,97.6%,88.7%,97.5%,93.5%,92.4%,98.2%,101%,97.3%,100%,96%,
CCCCCCCC[C@@H](O)CC(=O)N[C@@H](CC(N)=O)C(=O)N[C@@H](CCC(N)=O)C(=O)N[C@@H](CC(=O)c1cc(C)cc(O)c1C(=O)c1c(O)cccc1O)CC(C)C,10.9%,47.6%,39.9,41.1%,63.4%,15.1%,-3.89% (active),26.9%,93.7%,-3.58% (active),-1.45% (active),-39.6% (active),,29.9%,-9.35% (active),1.64% (active),-72.6% (active)
COc1ccc(NC(=O)c2cc(OC)c(OC)c(OC)c2)cc1O,51.8%,57.6%,83.4,57.4%,29.1%,54.7%,-27.6% (active),-10.2% (active),13.2%,42.5%,45.5%,-15.1% (active),28.1%,,33.4%,22.9%,
COc1ccc(/C=C2\CN(Cc3cn(CCNc4ccnc5cc(Cl)ccc45)nn3)C/C(=C\c3ccc(OC)c(OC)c3)C2=O)cc1OC,-1.73% (active),-3.77% (active),18.1,29.8%,4.28% (active),7.35% (active),-13.9% (active),23.4%,103%,32.9%,-31.6% (active),-5.87% (active),0.355% (active),28%,-85.3% (active),-35.7% (active),
O=C(Oc1ccccc1[N+](=O)[O-])C1CCCN1C(=O)OCc1ccccc1 (stereo not given),97.3%,97.5%,109,103%,108%,109%,110%,112%,92.7%,110%,89.6%,104%,105%,95.6%,87%,107%,
Cc1cc(N)n(S(=O)(=O)c2oc(-c3ccccc3)nc2C#N)n1,75.9%,89.4%,109,106%,91.8%,97.9%,89.9%,116%,100%,71%,101%,91.8%,,64%,75%,101%,114%
COc1cc(-c2nn(-c3cccc(NC(=O)c4ccc(Cl)c(C(F)(F)F)c4)c3)cc2-c2ccncc2)ccc1Cl,25.4%,38.9%,91.3,66%,64.3%,48.9%,19.5%,34.7%,13.4%,26.2%,49.7%,-26.8% (active),36.1%,37.6%,24%,28.8%,
COc1ccc(-c2cc3c(OC)c(OC)c(OC)cc3oc2=O)cc1,54.6%,67%,74,81.3%,67.1%,61.6%,5.53% (active),33.3%,4.06% (active),42.2%,57.5%,-17.1% (active),25.1%,26.2%,21.7%,21.9%,
COc1ccc(NC(=O)CSc2nc(-c3ccc(OC)c(OC)c3)cc(-c3cc(OC)c(OC)c(OC)c3)n2)cc1,78.2%,94.2%,99.1,106%,109%,122%,114%,90.8%,98.7%,,95.5%,112%,105%,94%,90.3%,98.4%,111%
COc1cc(-c2nn(-c3cccc(NC(=O)c4ccc(N5CCOCC5)c(C(F)(F)F)c4)c3)cc2-c2ccncc2)ccc1Cl,8.3% (active),5.23% (active),34.7,52.3%,1.88% (active),41.8%,-29.8% (active),-13.6% (active),-7.13% (active),27.5%,14.3%,-35.1% (active),25.2%,,8.35% (active),5.64% (active),8.82% (active)
COc1ccc(-c2c(N)n[nH]c2-c2cc3c(c(OC)c2OC)OCO3)cc1,57.5%,104%,85.5,99.1%,106%,96.4%,108%,83.3%,96.8%,106%,101%,106%,101%,,94.1%,99.9%,106%
O=C(Nc1ccc2c(c1)OCCO2)C(=O)c1c[nH]c2ccccc12,21.6%,53.5%,45.2,51.2%,12.8%,44.5%,-45.1% (active),13.1%,-30.3% (active),42.7%,44.2%,-29.1% (active),18%,18.4%,14.7%,10.8%,
CCCCCCCCCCCCCCCCNC(=O)OC(C)C,80.1%,63.8%,,-39.2% (active),69.7%,,19.5%,78.2%,65.9%,,95.8%,68.5%,18.9%,1.73% (active),20.8%,0.501% (active),57.1%
CCN(CC)CCC(CNc1ccnc2cc(Cl)ccc12)c1ccc(Cl)cc1 (stereo not given),-0.553% (active),1.27% (active),22,,-12.9% (active),33.5%,25%,-66.8% (active),23.4%,-76% (active),,-72.2% (active),-67.8% (active),-70.7% (active),-26.9% (active),17.9%,-64.8% (active)

# Reference: PubChem BioAssay (NCI)
